Here are results for eight compounds from PubChem BioAssay (NCI).

Structures are written as SMILES. The panel holds about 83,000 compounds, 20% with a hit somewhere; the sample as a whole holds those more often.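 Each cell line was grown in a 96-well plate and treated with one concentration of compound for 48 hours. Values below 10 were considered active.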 Values without a mark were called inactive. Active and inactive are the calls of the source.

Some test systems named below: HCT-15 colon; HT29 colon; SNB-75 CNS; SNB-19 CNS; U251 CNS; PC-3 prostate; SK-MEL-5 melanoma; UACC-62 melanoma; LOX IMVI melanoma; SK-MEL-28 melanoma; SK-MEL-2 melanoma; EKVX NSCLC; SN12C renal; UO-31 renal; TK-10 renal; ACHN renal; CAKI-1 renal; A498 renal; CCRF-CEM leukemia; MOLT-4 leukemia.
Holding throughout (experiment): NCI-60 one-dose screen, 48 h (100 = growth as untreated, 0 = no growth, -100 = all killed)
Conditions in all cases: 10 µM unless noted

Consider `O=C(Nc1sc2c(c1C(=O)O)CCCC2)c1cccc(C(F)(F)F)c1`, for which the growth in the assay with HCT-15 colon is 89.3%; with HT29 colon, 97.7%; in the assay with SNB-75 CNS, 104%; with SNB-19 CNS, 100%; with U251 CNS it was 88.3%; in the assay with PC-3 prostate it was 90.8%. In addition, the growth is 81.2% in the assay on SK-MEL-5 melanoma; 77.5% in the assay with UACC-62 melanoma; 102% in the assay on LOX IMVI melanoma; 94.4% in the assay on SK-MEL-28 melanoma; 98.6% in the assay on SK-MEL-2 melanoma; 93.7% in the assay on EKVX NSCLC. The growth with SN12C renal is 95.6%; in the assay with UO-31 renal, 85.8%; in the assay on TK-10 renal, 105%; in the assay with ACHN renal it was 87.9%; in the assay with CAKI-1 renal, 91.1%; in the assay with A498 renal it was 95.2%. The values for the growth in the assay with CCRF-CEM leukemia and in the assay with MOLT-4 leukemia were 85.3% and 96.9%, respectively.
With `O=c1nc2n(nc1/C=C/c1ccco1)CC(c1ccc(Cl)cc1)=NN2`, the growth with HCT-15 colon is 135%; in the assay on HT29 colon, 109%; with SNB-75 CNS, 91.6%; in the assay on SNB-19 CNS, 96.5%; with U251 CNS, 115%; with PC-3 prostate it was 97.6%. Besides, the growth is 99.9% in the assay on SK-MEL-5 melanoma; 97.6% in the assay on UACC-62 melanoma; 113% in the assay with LOX IMVI melanoma; 120% with SK-MEL-28 melanoma; 30.3% with SK-MEL-2 melanoma; 72.1% with EKVX NSCLC. The growth with SN12C renal is 136%; in the assay with UO-31 renal, 64%; in the assay on TK-10 renal it was 104%; in the assay on ACHN renal it was 122%; in the assay with CAKI-1 renal, 94%; in the assay on A498 renal, 107%. In addition, the growth is 98% in the assay with CCRF-CEM leukemia and 84.2% in the assay with MOLT-4 leukemia.
Regarding `COc1ccc2c(c1)OC1=C(C(=O)OC1)C2c1cc(OC)c(OC)c(OC)c1` (stereo not given), the growth in the assay with HCT-15 colon is 19%; in the assay with HT29 colon, 6.93% (active); in the assay on SNB-75 CNS it was 41.1%; in the assay with SNB-19 CNS it was 33.8%; in the assay on U251 CNS it was 21.6%; with PC-3 prostate, 28.1%. Besides, the growth in the assay on SK-MEL-5 melanoma was 16.1%; in the assay on UACC-62 melanoma, 42.3%; in the assay with LOX IMVI melanoma, 50.8%; with SK-MEL-28 melanoma, 53.5%; in the assay on SK-MEL-2 melanoma it was 27.3%; with EKVX NSCLC it was 50.7%. Moreover, the growth with SN12C renal was 47.7%; in the assay on UO-31 renal it was 51.5%; in the assay on TK-10 renal, 67.4%; with ACHN renal, 48.8%; in the assay on CAKI-1 renal it was 55.6%; in the assay with A498 renal, -1.39% (active). Moreover, the growth is 13.8% in the assay with CCRF-CEM leukemia and 20.4% in the assay on MOLT-4 leukemia.
Regarding `COc1nccnn1`, the growth was 98.1% with HCT-15 colon; 97.8% with HT29 colon; 96.5% in the assay on SNB-75 CNS; 91.2% in the assay on SNB-19 CNS; 100% in the assay with U251 CNS; 87.1% with PC-3 prostate. Also, the growth in the assay on SK-MEL-5 melanoma is 104%; with UACC-62 melanoma, 98.9%; in the assay with LOX IMVI melanoma, 94.9%; in the assay with SK-MEL-28 melanoma it was 102%; in the assay on SK-MEL-2 melanoma it was -31.3% (active); with EKVX NSCLC it was 107%. The growth in the assay with SN12C renal was 97.1%; in the assay on UO-31 renal, 100%; with TK-10 renal, 93.3%; in the assay with ACHN renal it was 100%; in the assay on CAKI-1 renal, 108%; with A498 renal, 92.9%. For the same compound, the results for the growth with CCRF-CEM leukemia and with MOLT-4 leukemia were 99.8% and 106%, respectively.
As for `COc1c(Cl)cc(Cl)c2ccc(C=C3C(=O)N(C)C(=O)N(C)C3=O)nc12`, the growth with HCT-15 colon is 103%; with HT29 colon it was 105%; in the assay on SNB-75 CNS it was 98.6%; with SNB-19 CNS, 92%; in the assay on U251 CNS it was 110%; in the assay with PC-3 prostate, 99.4%. In addition, the growth is 101% in the assay on SK-MEL-5 melanoma; 102% in the assay with UACC-62 melanoma; 101% in the assay with LOX IMVI melanoma; 109% in the assay with SK-MEL-28 melanoma; 107% in the assay on SK-MEL-2 melanoma; 101% with EKVX NSCLC. In addition, the growth with SN12C renal is 99.3%; with UO-31 renal, 96%; in the assay on TK-10 renal, 102%; with ACHN renal, 106%; with CAKI-1 renal it was 95.3%; in the assay on A498 renal, 96.8%. Besides, the growth in the assay on CCRF-CEM leukemia is 99.8%; in the assay on MOLT-4 leukemia it was 99.5%.
Turning to `O=S(=O)(NCCNc1nccc(-c2c(-c3cccc(F)c3)nc3occn23)n1)c1cccc2ccccc12`, the growth was 41.5% in the assay on HCT-15 colon; 34.2% in the assay with HT29 colon; 61.4% with SNB-75 CNS; 67.1% in the assay on SNB-19 CNS; 59.7% with U251 CNS; 30.6% with PC-3 prostate. Besides, the growth is 30% in the assay on SK-MEL-5 melanoma; 45.1% in the assay on UACC-62 melanoma; 59.7% in the assay with LOX IMVI melanoma; 73% in the assay on SK-MEL-28 melanoma; 58.3% in the assay with SK-MEL-2 melanoma; 48.5% in the assay with EKVX NSCLC. Also, the growth in the assay with SN12C renal was 47.6%; in the assay on UO-31 renal, 15.9%; with TK-10 renal, 47.1%; in the assay with ACHN renal it was 40.5%; in the assay on CAKI-1 renal it was 25%; with A498 renal it was 37.7%. In addition, the figures for the growth with CCRF-CEM leukemia and in the assay on MOLT-4 leukemia were 43.8% and 26.3%, respectively.
For the compound `COc1ccccc1N1CCN(C(=O)c2ccc3nc(NC(=O)c4ccc(NCCc5ccccc5)c([N+](=O)[O-])c4)sc3c2)CC1`, the growth in the assay on HCT-15 colon was 81.5%; in the assay on HT29 colon it was 83.4%; in the assay on SNB-75 CNS, 91.4%; in the assay on SNB-19 CNS it was 95.2%; in the assay on U251 CNS, 86.4%; with PC-3 prostate, 77.9%. For the same compound, the growth with SK-MEL-5 melanoma was 84.4%; in the assay with UACC-62 melanoma, 71.8%; in the assay with LOX IMVI melanoma, 81.6%; with SK-MEL-28 melanoma it was 91.5%; in the assay on SK-MEL-2 melanoma, 93.4%; with EKVX NSCLC, 89%. Also, the growth in the assay with SN12C renal is 77.2%; in the assay on UO-31 renal it was 60.1%; in the assay on TK-10 renal, 110%; with ACHN renal it was 90.6%; in the assay on CAKI-1 renal it was 73.4%; in the assay on A498 renal, 79.6%. In addition, the growth in the assay with CCRF-CEM leukemia is 77.6%; in the assay with MOLT-4 leukemia it was 95.4%.
Regarding `C[C@]12C[C@H]1CC[C@]1(C)[C@@H]2CC[C@@]23C[C@H](CC[C@H]21)[C@@](O)(CO)C3`, the growth in the assay on HCT-15 colon was 88.6%; in the assay with HT29 colon, 100%; in the assay on SNB-75 CNS, 105%; in the assay on SNB-19 CNS it was 95.4%; in the assay with U251 CNS, 103%; in the assay on PC-3 prostate it was 88.9%. Moreover, the growth in the assay with SK-MEL-5 melanoma is 97.7%; in the assay with UACC-62 melanoma, 76.2%; in the assay with LOX IMVI melanoma it was 93.6%; with SK-MEL-28 melanoma, 105%; with SK-MEL-2 melanoma, 104%; in the assay on EKVX NSCLC, 74.8%. Also, the growth in the assay with SN12C renal was 92%; in the assay with UO-31 renal it was 84%; in the assay on TK-10 renal, 100%; in the assay with ACHN renal, 107%; with CAKI-1 renal, 85.9%; with A498 renal, 92.9%. Moreover, the growth in the assay with CCRF-CEM leukemia is 86.4%; in the assay with MOLT-4 leukemia, 96%.
